From PubChem BioAssay (Tox21)
Unmarked numbers belong to inactive results. Results filed as inconclusive are left out. A call without a number means that no potency is given here. The source made the active and inactive calls. Unless noted, calls follow the shape of the full dose curve.

Experiments:
[1] = Nuclear factor erythroid 2-related factor 2/antioxidant responsive element (Nrf2/ARE) small molecule agonists: qHTS cell viability counter screen in human keratinocytes (AID 1919968; active = well fitted curve in the direction sought with a large enough effect in the repeat runs; an effect the other way counts as inactive or inconclusive; also: nearly all actives have a fitted effect of over 55% in size; also: potency is read from the fitted curve at half-maximal effect)
In short: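 Measured as CellTiter-Fluor fluorescence, this readout tracks cytotoxicity in the same wells as the ARE-luciferase screen. HaCaT reporter cells (1,500/well) received compounds after a 5 h pre-incubation and were exposed for 23 h.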

[2] = Nuclear factor erythroid 2-related factor 2/antioxidant responsive element (Nrf2/ARE) small molecule agonists: luciferase reporter gene qHTS assay in human keratinocytes (AID 1919969); also: nearly all actives have a fitted effect of over 35% in size; also: potency is read from the fitted curve at half-maximal effect
[3] = target: Gonadotropin-releasing hormone receptor (Homo sapiens) (UniProt P30968); assay: Human gonadotropin-releasing hormone receptor (GnRHR) small molecule agonists, calcium flux assay in GnRHR-HEK293 cells (AID 1920063); also: nearly all actives have a fitted effect of over 35% in size
In short: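 Fluorescence kinetics (480 nm excitation, 540 nm emission; 3 min, 1 s steps) report calcium mobilisation in human GnRHR-HEK293 cells in agonist mode. Dye incubation: 1 h, 37 C.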

[4] = target: KiSS-1 receptor (Homo sapiens) (UniProt Q969F8); assay: Human kisspeptin (KISS1R) small molecule agonists, calcium flux assay in KISS1R-HEK293 cells (AID 1920064; active = well fitted curve in the direction sought with a large enough effect in the repeat runs; an effect the other way counts as inactive or inconclusive)
In short: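 Measures KISS1R agonism through calcium-sensitive dye fluorescence in stably transfected HEK293 cells, read for 3 min after pin-tool compound delivery; 15-point titrations in triplicate.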

[5] = G protein-coupled receptor (GPCR) small molecule agonists, calcium flux assay: HEK293 wild type cell line counter screen (AID 1920065)
In short: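 Readout: fluorescence at 480 nm excitation/540 nm emission, sampled at 1 s intervals for 3 min. Cells had been cultured 18 h, then dye-loaded 1 h at 37 C before compound or ATP addition.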

[6] = p53 small molecule agonists, cell-based qHTS assay with human liver microsomes: qHTS cell viability counter screen (AID 1963579); also: nearly all actives have a fitted effect of over 45% in size
In short: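 Metabolically activated exposure: compounds, human liver microsomes and NADPH (0.5 mg/mL final apiece) were added to p53RE-bla cells seeded 5 h earlier, left 16 h at 37 C, and then assessed for viability by CellTiter-Glo luminescence.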

[7] = p53 small molecule agonists, cell-based qHTS assay with rat liver microsomes: qHTS cell viability counter screen (AID 1963580); also: nearly all actives have a fitted effect of over 45% in size
In short: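 HCT-116 p53RE-bla, 4,000 cells/well, 5 h pre-incubation; cpd + rat liver microsomes 0.5 mg/mL + NADPH 0.5 mg/mL (final); 16 h, 37 C; CellTiter-Glo, 30 min RT; luminescence.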

[8] = p53 small molecule agonists, cell-based qHTS assay: qHTS cell viability counter screen (AID 1963581); also: nearly all actives have a fitted effect of over 45% in size
In short: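 In the same plates used for the p53 bla reporter, HCT-116 cells given compounds for 16 h at 37 C received CellTiter-Glo; luminescence was recorded 30 min later at room temperature.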

[9] = p53 small molecule agonists, cell-based qHTS assay (AID 1963582; active = well fitted activation curve with a large enough effect in the signal ratio in the repeat runs, not every such curve was filed as active; the % refers to the signal ratio)
In short: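 Compounds are pin-transferred in DMSO onto p53RE-bla cells and incubated 16 h at 37 C. The B/G FRET beta-lactamase substrate is then applied for 2 h at RT and fluorescence recorded.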

[10] = target: 5-hydroxytryptamine receptor 2A (Homo sapiens) (UniProt P28223); assay: 5-hydroxytryptamine receptor 2A (HTR2A) small molecule agonists, cell-based qHTS assay (AID 1963587); also: nearly all actives have a fitted effect of over 30% in size
In short: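 Kinetic calcium-flux fluorescence (2 min, 1 sec intervals) after compound addition in agonist mode. HTR2A-CHO cells were cultured 18 h, then dye-loaded 1 h at 37 C.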

[11] = target: Muscarinic acetylcholine receptor M1 (Homo sapiens) (UniProt P11229); assay: Cholinergic receptor muscarinic 1 (CHRM1) small molecule antagonists, cell-based qHTS assay (AID 1963588); also: nearly all actives have a fitted effect of over 40% in size; also: potency is read from the fitted curve at half-maximal effect
In short: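 CHRM1-CHO calcium-flux assay, antagonist mode. Cells were seeded 18 h, dye-loaded 1 h at 37 C and given compound for 5 min at RT, then acetylcholine was added at 50nM. FDSS fluorescence was read 3 min; 15 concentrations, three runs.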

[12] = target: Muscarinic acetylcholine receptor M1 (Homo sapiens) (UniProt P11229); assay: Cholinergic receptor muscarinic 1 (CHRM1) small molecule agonists, cell-based qHTS assay (AID 1963589); also: nearly all actives have a fitted effect of over 35% in size
In short: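 Each compound was tested at 15 concentrations across three independent runs on dye-loaded CHO cells stably expressing human CHRM1, reading intracellular calcium fluorescence kinetically at 1 sec intervals.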

[13] = cAMP Responsive Elements (CRE) small molecule agonists, cell-based qHTS assay (AID 1963590)
In short: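 Cell line: CRE-bla HEK 293T; medium DMEM/10% dialyzed FBS/0.1 mM NEAA/1 mM pyruvate/25 mM HEPES; 3 h compound exposure; beta-lactamase FRET readout after 2 h substrate loading at RT.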

[14] = cAMP Responsive Elements (CRE) small molecule antagonists, cell-based qHTS assay (AID 1963591; active = well fitted inhibition curve with a large enough effect in the signal ratio in the repeat runs, not every such curve was filed as active; the % refers to the signal ratio)
In short: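 Inhibition of NKH477-driven (0.25 uM final) CRE-beta-lactamase signal in HEK293T cells, 3 h compound exposure at 37 °C, detected by FRET substrate fluorescence.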

[15] = target: D(2) dopamine receptor (Homo sapiens) (UniProt P14416); assay: Dopamine D2 receptor (DRD2) small molecule agonists, cell-based qHTS assay (AID 1963594); also: nearly all actives have a fitted effect of over 35% in size
In short: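 cAMP accumulation in DRD2-HEK293 cells measured by HTRF after 1 h detection; compounds added 10 min before NKH477 (200nM […]) forskolin-analogue stimulation, 30 min at room temperature, with Ro20-1724 present at 0.1 mM final.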

[16] = target: D(2) dopamine receptor (Homo sapiens) (UniProt P14416); assay: Dopamine D2 receptor (DRD2) small molecule antagonists, cell-based qHTS assay (AID 1963595; active = well fitted inhibition curve with a large enough effect in the signal ratio in the repeat runs, with a control signal flat; the % refers to the signal ratio; also: potency is read from the fitted curve at half-maximal effect)
In short: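 Antagonism was scored as restored cAMP in HEK293-DRD2 cells. These cells were stimulated with 200 nM NKH477 and 12 nM quinpirole for 30 min at room temperature, in the presence of 0.1 mM Ro20-1724.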

[17] = p53 small molecule agonists, cell-based qHTS assay with rat liver microsomes (AID 1963578)
In short: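 Agonist mode in p53RE-bla reporter cells, with compounds co-incubated 16 h at 37 C alongside 0.5 mg/mL rat liver microsomes and 0.5 mg/mL NADPH (final), followed by a 2 h LiveBLAzer detection step.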

[18] = target: 5-hydroxytryptamine receptor 2A (Homo sapiens) (UniProt P28223); assay: 5-hydroxytryptamine receptor 2A (HTR2A) small molecule antagonists, cell-based qHTS assay (AID 1963586); also: nearly all actives have a fitted effect of over 45% in size; also: potency is read from the fitted curve at half-maximal effect
In short: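 Antagonist-mode intracellular calcium assay: DOI (4 nM) added after 5 min compound pre-incubation at room temperature to dye-loaded HTR2A-CHO cells. Fluorescence followed for 3 min, sampled every second.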

[19] = target: Beta-2 adrenergic receptor (Homo sapiens) (UniProt P07550); assay: Adrenergic beta2 receptor (ADRB2) small molecule antagonists, cell-based qHTS assay (AID 1963592); also: series mostly up to about 92 µM; nearly all actives have a fitted effect of over 50% in size
In short: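 Cells (CHO, stable ADRB2 overexpression) incubated 18-20hr at 37C; compounds added from DMSO; agonist mix (1nM isoproterenol, 100uM IBMX, 25uM Ro-20-1724) added; 0.5hr RT; d2-cAMP and anti-cAMP-cryptate added; 1hr RT; 665/615 nm read.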

[20] = target: Beta-2 adrenergic receptor (Homo sapiens) (UniProt P07550); assay: Adrenergic beta2 receptor (ADRB2) small molecule agonists, cell-based qHTS assay (AID 1963593);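 also: CHO cells stably overexpressing human ADRB2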
In short: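 CHO cells stably over-expressing ADRB2 were plated overnight at 37C, then dosed with compounds plus a stimulation mix containing 100uM IBMX and 25uM Ro-20-1724 for 0.5hr at room temperature. cAMP was measured by HTRF competition, 1hr.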

Sequence of Muscarinic acetylcholine receptor M1 (Homo sapiens) (P11229 whole entry, looked up): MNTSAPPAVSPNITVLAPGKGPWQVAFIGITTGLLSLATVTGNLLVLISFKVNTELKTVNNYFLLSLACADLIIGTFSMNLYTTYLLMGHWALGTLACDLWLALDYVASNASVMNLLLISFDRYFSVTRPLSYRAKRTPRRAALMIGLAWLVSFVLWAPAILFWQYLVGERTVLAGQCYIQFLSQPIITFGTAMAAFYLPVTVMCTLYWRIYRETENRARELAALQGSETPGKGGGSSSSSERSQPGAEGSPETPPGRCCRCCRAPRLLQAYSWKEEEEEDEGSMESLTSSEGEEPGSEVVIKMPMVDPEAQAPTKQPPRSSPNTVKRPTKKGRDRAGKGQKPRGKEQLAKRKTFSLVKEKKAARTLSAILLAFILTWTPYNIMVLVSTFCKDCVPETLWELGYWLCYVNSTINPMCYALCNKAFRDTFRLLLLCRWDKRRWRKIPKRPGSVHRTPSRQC
Sequence of 5-hydroxytryptamine receptor 2A (Homo sapiens) (P28223 whole entry, looked up): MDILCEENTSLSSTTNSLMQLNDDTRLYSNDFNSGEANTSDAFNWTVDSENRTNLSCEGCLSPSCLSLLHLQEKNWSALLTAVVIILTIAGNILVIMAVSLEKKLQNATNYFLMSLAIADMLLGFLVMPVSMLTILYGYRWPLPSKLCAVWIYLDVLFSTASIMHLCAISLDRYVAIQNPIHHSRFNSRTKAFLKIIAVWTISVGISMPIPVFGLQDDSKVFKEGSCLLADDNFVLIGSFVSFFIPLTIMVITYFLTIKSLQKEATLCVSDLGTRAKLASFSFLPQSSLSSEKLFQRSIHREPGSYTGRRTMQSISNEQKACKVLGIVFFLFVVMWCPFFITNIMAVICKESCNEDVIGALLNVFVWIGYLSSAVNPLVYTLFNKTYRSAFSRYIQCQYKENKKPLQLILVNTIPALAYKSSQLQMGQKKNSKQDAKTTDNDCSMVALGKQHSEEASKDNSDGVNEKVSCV
Sequence of Gonadotropin-releasing hormone receptor (Homo sapiens) (P30968 whole entry, looked up): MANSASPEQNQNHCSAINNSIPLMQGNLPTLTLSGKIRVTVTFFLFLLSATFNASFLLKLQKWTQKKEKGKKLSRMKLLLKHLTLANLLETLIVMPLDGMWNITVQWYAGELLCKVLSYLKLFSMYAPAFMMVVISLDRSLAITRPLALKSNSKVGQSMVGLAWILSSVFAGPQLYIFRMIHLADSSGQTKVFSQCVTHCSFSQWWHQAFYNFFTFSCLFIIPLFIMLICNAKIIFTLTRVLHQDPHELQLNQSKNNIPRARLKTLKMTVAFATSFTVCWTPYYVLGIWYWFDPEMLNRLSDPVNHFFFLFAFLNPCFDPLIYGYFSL
Sequence of KiSS-1 receptor (Homo sapiens) (Q969F8 whole entry, looked up): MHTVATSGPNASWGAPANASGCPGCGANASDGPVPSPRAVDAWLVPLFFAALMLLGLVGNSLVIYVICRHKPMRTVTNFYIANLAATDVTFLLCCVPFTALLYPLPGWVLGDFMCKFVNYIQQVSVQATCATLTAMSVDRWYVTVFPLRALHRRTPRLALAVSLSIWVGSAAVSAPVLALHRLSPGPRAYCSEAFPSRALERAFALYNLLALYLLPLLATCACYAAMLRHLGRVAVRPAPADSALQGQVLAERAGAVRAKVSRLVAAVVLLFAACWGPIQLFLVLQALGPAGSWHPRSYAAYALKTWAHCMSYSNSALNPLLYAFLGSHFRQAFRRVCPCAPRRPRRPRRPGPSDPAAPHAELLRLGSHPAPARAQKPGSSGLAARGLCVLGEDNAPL
Sequence of D(2) dopamine receptor (Homo sapiens) (P14416 whole entry, looked up): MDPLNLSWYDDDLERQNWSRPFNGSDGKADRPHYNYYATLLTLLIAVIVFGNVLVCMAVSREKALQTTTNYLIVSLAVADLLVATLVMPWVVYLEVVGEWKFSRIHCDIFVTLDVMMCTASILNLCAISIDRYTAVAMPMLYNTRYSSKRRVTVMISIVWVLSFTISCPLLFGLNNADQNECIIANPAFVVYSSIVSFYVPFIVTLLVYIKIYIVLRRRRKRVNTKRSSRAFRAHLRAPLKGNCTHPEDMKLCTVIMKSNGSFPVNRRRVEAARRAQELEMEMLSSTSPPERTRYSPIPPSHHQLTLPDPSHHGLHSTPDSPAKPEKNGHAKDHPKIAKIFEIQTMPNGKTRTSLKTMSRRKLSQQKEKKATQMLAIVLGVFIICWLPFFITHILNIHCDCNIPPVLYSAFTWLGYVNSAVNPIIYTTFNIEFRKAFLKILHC
Sequence of Beta-2 adrenergic receptor (Homo sapiens) (P07550 whole entry, looked up): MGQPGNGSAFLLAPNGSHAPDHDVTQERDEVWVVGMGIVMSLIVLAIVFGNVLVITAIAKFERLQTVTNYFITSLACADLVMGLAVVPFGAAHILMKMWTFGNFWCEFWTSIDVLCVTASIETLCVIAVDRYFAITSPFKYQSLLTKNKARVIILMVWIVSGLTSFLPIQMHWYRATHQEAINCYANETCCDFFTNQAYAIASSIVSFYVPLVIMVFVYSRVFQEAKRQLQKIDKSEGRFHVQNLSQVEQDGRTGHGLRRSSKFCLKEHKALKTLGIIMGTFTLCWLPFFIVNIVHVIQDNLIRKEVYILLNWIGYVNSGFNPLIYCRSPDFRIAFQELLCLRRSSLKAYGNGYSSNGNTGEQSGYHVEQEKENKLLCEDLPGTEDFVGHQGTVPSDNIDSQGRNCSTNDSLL

| Compound | Potency [1] | Potency [2] | Potency [3] | Potency [4] | Potency [5] | Potency [6] | Potency [7] | Potency [8] | Potency [9] | Potency [10] | Potency [11] | Potency [12] | Potency [13] | Potency [14] | Potency [15] | Potency [16] | Potency [17] | Potency [18] | Potency [19] | Potency [20] |
| --- | --- | --- | --- | --- | --- | --- | --- | --- | --- | --- | --- | --- | --- | --- | --- | --- | --- | --- | --- | --- |
| CCc1c(C)[nH]c2c1C(=O)C(CN1CCOCC1)CC2 (stereo unspecified) | inactive | inactive | inactive | inactive | inactive | inactive | inactive | inactive | inactive | inactive | inactive | inactive | inactive | inactive | inactive | 750 nM (active) | – | – | – | – |
| Clc1ccc(Nc2nnc(Cc3ccncc3)c3ccccc23)cc1 | inactive | inactive | inactive | inactive | inactive | inactive | inactive | inactive | inactive | inactive | 18.3 µM (active) | inactive | inactive | inactive | inactive | – | inactive | 18.3 µM (active) | inactive | – |
| O=C(/C=C/c1ccc(O)c(O)c1)O[C@@H]1C[C@@](OC(=O)/C=C/c2ccc(O)c(O)c2)(C(=O)O)C[C@@H](O)[C@@H]1O | inactive | inactive | inactive | inactive | inactive | inactive | inactive | – | inactive | inactive | inactive | inactive | inactive | inactive | inactive | inactive | – | inactive | inactive | inactive |
| COCCOC(=O)CC#N | inactive | inactive | inactive | inactive | inactive | inactive | inactive | inactive | inactive | inactive | – | inactive | inactive | inactive | inactive | inactive | – | inactive | inactive | inactive |
| C[Si](C)(C)C | inactive | inactive | inactive | inactive | inactive | – | – | inactive | inactive | inactive | inactive | inactive | inactive | inactive | – | inactive | – | – | – | – |
| CC(=O)OC/C=C(/C)CCC=C(C)C | inactive | inactive | inactive | inactive | inactive | inactive | inactive | inactive | inactive | inactive | inactive | inactive | inactive | inactive | inactive | inactive | inactive | inactive | inactive | inactive |
| CC[C@]1(O)C[C@H]2CN(CCc3c([nH]c4ccccc34)[C@@](C(=O)OC)(c3cc4c(cc3OC)N(C=O)[C@H]3[C@@](O)(C(=O)OC)[C@H](OC(C)=O)[C@]5(CC)C=CCN6CC[C@]43[C@@H]65)C2)C1 | inactive | 0.596 µM (active) | inactive | inactive | inactive | – | – | – | – | – | – | – | – | – | – | inactive | inactive | – | – | inactive |
| CCCCNC1CC(C)(C)NC(C)(C)C1 | inactive | inactive | inactive | inactive | inactive | inactive | inactive | inactive | – | inactive | inactive | inactive | inactive | inactive | inactive | inactive | – | inactive | inactive | inactive |
| O=C(OCCc1ccccc1)c1ccccc1 | inactive | 27.3 µM (active) | inactive | inactive | inactive | inactive | – | – | inactive | inactive | – | inactive | – | – | inactive | inactive | – | – | inactive | inactive |
| O=C1c2ccccc2-c2ccccc21 | inactive | inactive | inactive | inactive | inactive | inactive | inactive | inactive | inactive | inactive | inactive | inactive | inactive | inactive | inactive | inactive | – | inactive | inactive | – |
| CCCCN(CCN(CCCC)C(=O)N1CCOCC1)C(=O)N1CCOCC1 | 29.8 µM (active) | 21.1 µM (active) | inactive | inactive | inactive | – | – | inactive | inactive | inactive | inactive | inactive | – | – | inactive | inactive | inactive | – | – | inactive |
| c1ccc(C[n+]2cccc3ccccc32)cc1 | inactive | inactive | inactive | inactive | inactive | inactive | inactive | – | – | inactive | inactive | inactive | inactive | inactive | inactive | inactive | – | inactive | inactive | – |
| C[C@]12CC[C@H]3C(=CCc4cc(O)ccc43)[C@@H]1CCC2=O | inactive | inactive | inactive | inactive | inactive | inactive | inactive | inactive | inactive | inactive | inactive | inactive | inactive | – | inactive | inactive | – | inactive | – | inactive |
| CCC(=O)OCCC(C)CCC=C(C)C (stereo unspecified) | inactive | inactive | inactive | inactive | inactive | inactive | inactive | inactive | inactive | inactive | inactive | inactive | inactive | inactive | inactive | inactive | inactive | inactive | inactive | – |
| O=C(Cl)c1cc(Cl)cc(Cl)c1 | inactive | inactive | inactive | inactive | inactive | inactive | – | inactive | inactive | inactive | inactive | inactive | inactive | – | inactive | – | – | inactive | inactive | – |
| CCCCCC/C=C\CCCCCCCC(=O)O | inactive | inactive | inactive | inactive | inactive | inactive | inactive | inactive | inactive | inactive | inactive | inactive | inactive | inactive | inactive | inactive | inactive | inactive | inactive | inactive |
